Measurements as given in PubChem BioAssay.
Unmarked numbers belong to inactive results. Active and inactive are the calls of the source. Rule as the data show it, unless noted: active = inhibition above about 36%; inactive = the rest.

test system: transactivating tegument protein VP16 (Human herpesvirus 1); assay: compounds suppressing VP16-driven luciferase signal – cell-based, luminescence, single concentration, counter-screen for SRC2 inhibitor project (AID 652007); conditions: cell-based VP16 transactivation luciferase reporter, at 8.9 µM, active compounds read high

SMILES	inhibition
N#Cc1c([N+](=O)[O-])cc([N+](=O)[O-])cc1S(=O)(=O)Cc1ccccc1	96.4% (active)
COc1cccc(C(NC(C)=O)c2nc(-c3cccc(C#N)c3)cs2)c1 (stereo not given)	-10.7%
CCN(CC)c1ccc(NC(=O)CCCCC(=O)Nc2ccc(N(CC)CC)cc2)cc1	16.2%
CC12CCC(=O)C=C1CCC1C2CCC2(C)C(c3csc(N)n3)CCC12 (stereo not given)	10.2%
Cc1ccc2nc(-c3ccc4c(c3)OCCO4)cn2c1	58.9% (active)
Cc1ccc(NC(=O)CCN2CCCCC2)cc1	-25%
CCc1cccc(C)c1NC(=O)CSc1nnc(CCCOc2ccc(Cl)cc2Cl)n1C	-13.2%
CCOC(=O)C1CCCN(C(=O)CCNS(=O)(=O)c2ccc(Br)cc2)C1 (stereo not given)	10.6%
CC(C)c1ccc(/C=C2\CC/C(=C\C=N\N(C)C)C2=O)cc1	-56.7%
Cc1c(C)n(Cc2ccccc2)c2ncnc(Cl)c12	19.1%
Cc1ccc(C(=O)O/N=C(\N)c2ccccn2)cc1	-66.4%
CCOc1ccc(N2CC(C(=O)Nc3ccc4c(c3)OCCO4)CC2=O)cc1 (stereo not given)	-5.36%
COC(=O)[C@H]1[C@@H](O)[C@@]2(O)c3c(OC)cc(OC)cc3O[C@@]2(c2ccc(OC)cc2)[C@@H]1c1ccc(F)cc1	32.4%
O=C(CCCc1cccs1)N1CCN(S(=O)(=O)c2ccccc2Br)CC1	-1.31%
O=C(N/N=C/c1ccc([N+](=O)[O-])o1)c1cc2ccccc2o1	21.6%
COc1ccc(OC)c(S(=O)(=O)Nc2ccc3c(c2)OCCO3)c1	-22.5%
COc1cccc(C(=O)c2sc(NC(C)C)nc2N)c1	6.6%
COc1ccc(-c2nnc(SCc3cccc(F)c3)n2-c2ccccc2)cc1	-12.4%
Cc1cc(N)ccc1-n1nc2ccccc2n1	-7.48%
NC(=O)C1CCN(CCS(=O)(=O)c2ccc(Cl)cc2)CC1	-1.09%

SMILES	inhibition
COc1ccc(NC(=O)Cc2nnc(SCC(=O)Nc3ccc(F)cc3)n2C)cc1	-17.1%
O=C(CCCSc1nc2ccccc2s1)NC1=NCCS1	27.1%
O=C(c1ccccc1)N1CCN(c2ncnc3sc4c(c23)CCC4)CC1	19.7%
Cc1nc2scc(C)n2c(=O)c1S(=O)(=O)Nc1ccc(OC(F)(F)F)cc1	-5.83%
O=C(Nc1ccc2nc3n(c(=O)c2c1)CCCCC3)c1c(F)ccc([N+](=O)[O-])c1F	83% (active)
COc1ccc(OC)c(CC(=O)Nc2ccc3c(c2)c(=O)n(C)n3Cc2cccc(C(F)(F)F)c2)c1	-5.16%
Cc1ccc2c(c1)sc(=NC(=O)c1cccs1)n2C	-58.3%
CCCC(CCC)C(=O)Nc1ccc2c(c1)N(C(=O)CN1CCN(C)CC1)c1ccccc1CC2	-0.11%
COc1ccc(CNn2c(-c3cccs3)nc3ccccc3c2=O)cc1OC	-9.43%
Cc1ccc(/C=C2\SC(=S)N(CCCC(=O)Nc3ccccc3C(=O)O)C2=O)cc1	40% (active)
O=C(NC(c1ccc(F)cc1)c1ccc2ccccc2n1)C1CCN(CCOc2ccc(F)cc2)CC1 (stereo not given)	-1.57%
Cc1cc(Cl)ccc1OCCCC(=O)NO	6.12%
O=C(CCl)N1c2ccccc2CCc2ccccc21	29.1%
CC(C)(C)C(=O)Nc1nnc(CSCc2ccccc2F)s1	-20.9%
CCC1CSC(Nc2ccc(C(=O)/C=C/c3ccc(OC)c(OC)c3)cc2)=N1 (stereo not given)	12.8%
C=C1C(=O)[C@]23C[C@H]1CC[C@H]2[C@]1(C)CCC[C@@](C)(C(=O)OC)[C@H]1C[C@@H]3O	77.6% (active)
CC(C)(C)NC(=O)COC(=O)c1snc(C(=O)NC2CCCCC2)c1N	-7.99%
O=C(NCCS(=O)(=O)N1CCN(c2ccc(F)cc2)CC1)c1ccc(Br)o1	-22.6%
COCCN(C(=O)CCC(=O)Nc1nccs1)C(C(=O)NC(C)(C)C)c1ccc(C)cc1 (stereo not given)	11.2%
COc1ccc2c(n1)Sc1nc3ccccc3nc1N2	-80.4%

molecular target: Nuclear receptor coactivator 2 (Homo sapiens) (UniProt Q15596); assay: inhibition of GAL4-SRC2 driven luciferase expression – cell-based, luminescence, HEK293, triplicate, confirmation (AID 652008;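 active = mean inhibition above 46.5%, the solvent-only control mean plus 3 SD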;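 also: 0% = DMSO-treated cells and 100% = Gossypol at 36 µM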); conditions: HEK293 GAL4-SRC2 luciferase reporter, at 8.9 µM, active compounds read high
Sequence (Q15596 whole entry, looked up, the tested form may be a part): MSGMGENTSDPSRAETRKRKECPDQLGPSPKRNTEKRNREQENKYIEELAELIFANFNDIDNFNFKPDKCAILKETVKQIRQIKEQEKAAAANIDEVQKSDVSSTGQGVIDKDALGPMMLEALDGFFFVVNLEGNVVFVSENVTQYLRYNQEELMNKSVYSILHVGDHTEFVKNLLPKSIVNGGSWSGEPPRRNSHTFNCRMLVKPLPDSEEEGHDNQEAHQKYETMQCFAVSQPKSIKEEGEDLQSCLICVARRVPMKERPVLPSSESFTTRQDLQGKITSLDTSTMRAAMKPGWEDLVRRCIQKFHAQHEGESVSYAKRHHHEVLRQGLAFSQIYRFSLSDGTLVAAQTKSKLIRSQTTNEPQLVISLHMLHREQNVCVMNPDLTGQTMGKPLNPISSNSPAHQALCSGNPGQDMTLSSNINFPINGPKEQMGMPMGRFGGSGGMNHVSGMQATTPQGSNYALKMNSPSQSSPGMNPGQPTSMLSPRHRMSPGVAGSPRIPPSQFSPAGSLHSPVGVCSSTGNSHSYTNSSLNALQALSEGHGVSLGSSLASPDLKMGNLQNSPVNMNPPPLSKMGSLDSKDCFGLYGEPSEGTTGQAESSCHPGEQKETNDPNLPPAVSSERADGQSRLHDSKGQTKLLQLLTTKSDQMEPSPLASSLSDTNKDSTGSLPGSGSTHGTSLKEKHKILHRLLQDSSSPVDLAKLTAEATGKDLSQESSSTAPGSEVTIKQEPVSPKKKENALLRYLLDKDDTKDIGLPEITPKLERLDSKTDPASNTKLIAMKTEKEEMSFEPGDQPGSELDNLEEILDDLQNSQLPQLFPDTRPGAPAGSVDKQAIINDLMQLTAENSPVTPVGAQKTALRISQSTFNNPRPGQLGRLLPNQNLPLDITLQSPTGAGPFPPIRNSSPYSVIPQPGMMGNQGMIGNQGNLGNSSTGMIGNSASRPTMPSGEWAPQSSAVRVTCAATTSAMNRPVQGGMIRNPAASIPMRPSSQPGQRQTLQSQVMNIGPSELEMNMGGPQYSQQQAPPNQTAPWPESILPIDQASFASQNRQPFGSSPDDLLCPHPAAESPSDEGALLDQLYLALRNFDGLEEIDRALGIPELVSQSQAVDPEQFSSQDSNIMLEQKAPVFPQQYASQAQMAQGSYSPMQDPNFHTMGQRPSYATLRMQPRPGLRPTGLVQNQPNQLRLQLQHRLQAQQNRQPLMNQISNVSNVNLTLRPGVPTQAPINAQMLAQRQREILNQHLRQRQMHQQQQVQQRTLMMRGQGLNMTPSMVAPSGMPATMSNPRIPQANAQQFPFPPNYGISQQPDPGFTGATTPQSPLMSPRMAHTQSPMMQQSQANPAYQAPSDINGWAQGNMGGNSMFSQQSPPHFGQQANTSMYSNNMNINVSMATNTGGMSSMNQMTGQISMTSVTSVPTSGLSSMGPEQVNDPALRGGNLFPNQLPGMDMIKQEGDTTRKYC

SMILES	inhibition
N#Cc1c([N+](=O)[O-])cc([N+](=O)[O-])cc1S(=O)(=O)Cc1ccccc1	98.5% (active)
COc1cccc(C(NC(C)=O)c2nc(-c3cccc(C#N)c3)cs2)c1 (stereo not given)	-26.2%
CCN(CC)c1ccc(NC(=O)CCCCC(=O)Nc2ccc(N(CC)CC)cc2)cc1	48.3% (active)
CC12CCC(=O)C=C1CCC1C2CCC2(C)C(c3csc(N)n3)CCC12 (stereo not given)	24.6%
Cc1ccc2nc(-c3ccc4c(c3)OCCO4)cn2c1	88.3% (active)
Cc1ccc(NC(=O)CCN2CCCCC2)cc1	32.5%
CCc1cccc(C)c1NC(=O)CSc1nnc(CCCOc2ccc(Cl)cc2Cl)n1C	-8.02%
CCOC(=O)C1CCCN(C(=O)CCNS(=O)(=O)c2ccc(Br)cc2)C1 (stereo not given)	-4.97%
CC(C)c1ccc(/C=C2\CC/C(=C\C=N\N(C)C)C2=O)cc1	-2.89%
Cc1c(C)n(Cc2ccccc2)c2ncnc(Cl)c12	39.9%
Cc1ccc(C(=O)O/N=C(\N)c2ccccn2)cc1	-57%
CCOc1ccc(N2CC(C(=O)Nc3ccc4c(c3)OCCO4)CC2=O)cc1 (stereo not given)	-6.17%
COC(=O)[C@H]1[C@@H](O)[C@@]2(O)c3c(OC)cc(OC)cc3O[C@@]2(c2ccc(OC)cc2)[C@@H]1c1ccc(F)cc1	51.4% (active)
O=C(CCCc1cccs1)N1CCN(S(=O)(=O)c2ccccc2Br)CC1	-4.17%
O=C(N/N=C/c1ccc([N+](=O)[O-])o1)c1cc2ccccc2o1	56.4% (active)
COc1ccc(OC)c(S(=O)(=O)Nc2ccc3c(c2)OCCO3)c1	21.2%
COc1cccc(C(=O)c2sc(NC(C)C)nc2N)c1	57.2% (active)
COc1ccc(-c2nnc(SCc3cccc(F)c3)n2-c2ccccc2)cc1	-7.06%
Cc1cc(N)ccc1-n1nc2ccccc2n1	3.06%
NC(=O)C1CCN(CCS(=O)(=O)c2ccc(Cl)cc2)CC1	-24.6%

SMILES	inhibition
COc1ccc(NC(=O)Cc2nnc(SCC(=O)Nc3ccc(F)cc3)n2C)cc1	-24%
O=C(CCCSc1nc2ccccc2s1)NC1=NCCS1	20.4%
O=C(c1ccccc1)N1CCN(c2ncnc3sc4c(c23)CCC4)CC1	37.1%
Cc1nc2scc(C)n2c(=O)c1S(=O)(=O)Nc1ccc(OC(F)(F)F)cc1	6.78%
O=C(Nc1ccc2nc3n(c(=O)c2c1)CCCCC3)c1c(F)ccc([N+](=O)[O-])c1F	75.5% (active)
COc1ccc(OC)c(CC(=O)Nc2ccc3c(c2)c(=O)n(C)n3Cc2cccc(C(F)(F)F)c2)c1	-6.44%
Cc1ccc2c(c1)sc(=NC(=O)c1cccs1)n2C	-3.83%
CCCC(CCC)C(=O)Nc1ccc2c(c1)N(C(=O)CN1CCN(C)CC1)c1ccccc1CC2	-4.28%
COc1ccc(CNn2c(-c3cccs3)nc3ccccc3c2=O)cc1OC	33.2%
Cc1ccc(/C=C2\SC(=S)N(CCCC(=O)Nc3ccccc3C(=O)O)C2=O)cc1	59.4% (active)
O=C(NC(c1ccc(F)cc1)c1ccc2ccccc2n1)C1CCN(CCOc2ccc(F)cc2)CC1 (stereo not given)	-16.5%
Cc1cc(Cl)ccc1OCCCC(=O)NO	32.7%
O=C(CCl)N1c2ccccc2CCc2ccccc21	31.7%
CC(C)(C)C(=O)Nc1nnc(CSCc2ccccc2F)s1	9.89%
CCC1CSC(Nc2ccc(C(=O)/C=C/c3ccc(OC)c(OC)c3)cc2)=N1 (stereo not given)	39.9%
C=C1C(=O)[C@]23C[C@H]1CC[C@H]2[C@]1(C)CCC[C@@](C)(C(=O)OC)[C@H]1C[C@@H]3O	90.4% (active)
CC(C)(C)NC(=O)COC(=O)c1snc(C(=O)NC2CCCCC2)c1N	8.82%
O=C(NCCS(=O)(=O)N1CCN(c2ccc(F)cc2)CC1)c1ccc(Br)o1	-4.89%
COCCN(C(=O)CCC(=O)Nc1nccs1)C(C(=O)NC(C)(C)C)c1ccc(C)cc1 (stereo not given)	5.44%
COc1ccc2c(n1)Sc1nc3ccccc3nc1N2	-87.5%
